An excerpt weighted towards active compounds, which were near 3.6% of everything screened.
Epigenetic derep – epigenetic control regulation, reporter derepression. murine LDR cells, GFP reporter derepression, 30 h. Potency, µM (titrated, usually from 53.9 µM), without a hit: top-dose GFP activation, actives largely listed as activators. 280,000 compounds, 0.2% hits. AID 1865; note: % of control where 0% means no effect; nearly all actives have a fitted effect of over 60% in size
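Derepression of a silenced CMV-GFP reporter in murine LDR cells is scored by enumerating GFP-positive cells with a laser-scanning microplate cytometer after 30 hours of treatment at 37 C.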
Sfp PPTase inh – Sfp phosphopantetheinyl transferase inhibition; Biochemical Sfp PPTase activity, qHTS; Potency, µM, without a hit: largest response in the series, negative = inhibition, actives largely listed as inhibitors; 310,000 compounds, 3.5% hits; Q9F4F7;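 note: the enzyme is Sfp with the accession as filed and its product quenches rhodamine fluorescence; 0% = enzyme reaction without inhibitor and -100% = no enzyme wells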
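After 15 min at room temperature with compound, 15 nM Sfp received 5 uM rhodamine-CoA plus 12.5 uM BHQ-2-ybbR (50 mM Hepes pH 7.6, 10 mM MgCl2). Rate came from the fluorescence difference over 30 min, ex 525/em 598 nm.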
NPSR antagonist – blocks cAMP signaling of the human neuropeptide S receptor. Potency, µM (series often up to 38.3 µM), inactives show top-dose activity change, negative = inhibition, most hits filed as inhibitors. AID 1461. CHO-NPSR cells, cAMP TR-FRET, antagonist mode. Q6W5P4. 220,000 compounds, 1% hits; note: % is set by controls: 0 for no effect and ±100 for the full control effect; nearly all actives have a fitted effect of over 50% in size
Target sequence (Q6W5P4 whole entry, looked up): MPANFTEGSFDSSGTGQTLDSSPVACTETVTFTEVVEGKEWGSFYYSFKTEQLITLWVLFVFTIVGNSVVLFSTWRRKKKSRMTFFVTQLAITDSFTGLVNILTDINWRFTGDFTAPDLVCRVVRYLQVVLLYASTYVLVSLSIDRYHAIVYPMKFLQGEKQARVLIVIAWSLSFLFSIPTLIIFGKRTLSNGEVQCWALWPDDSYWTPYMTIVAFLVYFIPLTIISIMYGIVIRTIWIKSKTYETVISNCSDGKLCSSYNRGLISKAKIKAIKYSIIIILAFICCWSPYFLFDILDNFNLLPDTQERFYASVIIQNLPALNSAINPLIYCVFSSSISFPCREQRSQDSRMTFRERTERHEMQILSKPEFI
KAT2A inh – inhibitors of human GCN5L2 histone acetyltransferase; Q92830; GCN5L2 HAT assay, ThioGlo1 CoA-SH fluorescence; Potency, µM (series often up to 58.9 µM), without a hit: at the top dose activity change, negative = inhibition, hits mostly inhibitors; 390,000 compounds, 0.21% hits; AID 504327; note: % is set by controls: 0 for no effect and ±100 for the full control effect
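Enzyme at 20nM final was mixed with library compounds for 15 min at room temperature. Peptide H3(1-25) at 75uM, acetyl-CoA at 70uM and ThioGlo1 at 50uM were then added. Plates were read immediately and after 20 min (Ex340nm/Em540nm).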
JMJD2E inh – blocks human JMJD2E demethylase activity | 230,000 compounds, 1.6% hits | Potency, µM (series often up to 57.1 µM), inactives show top-dose activity change, negative = inhibition, most hits filed as inhibitors | JMJD2E catalytic domain, FDH-coupled NADH fluorescence (FDH is formaldehyde dehydrogenase) | B2RXH2; active = well fitted inhibition curve with a large enough effect, not every such curve was filed as active; inconclusive = small, poorly fitted or top-dose-only effect, or another doubt; inactive = no such curve, though single readings can be large or run the other way;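 note: 0% = wells with enzyme and -100% = buffer wells without enzyme; nearly all actives have a fitted effect of over 50% in size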
Target sequence (B2RXH2 1-337 limits assumed): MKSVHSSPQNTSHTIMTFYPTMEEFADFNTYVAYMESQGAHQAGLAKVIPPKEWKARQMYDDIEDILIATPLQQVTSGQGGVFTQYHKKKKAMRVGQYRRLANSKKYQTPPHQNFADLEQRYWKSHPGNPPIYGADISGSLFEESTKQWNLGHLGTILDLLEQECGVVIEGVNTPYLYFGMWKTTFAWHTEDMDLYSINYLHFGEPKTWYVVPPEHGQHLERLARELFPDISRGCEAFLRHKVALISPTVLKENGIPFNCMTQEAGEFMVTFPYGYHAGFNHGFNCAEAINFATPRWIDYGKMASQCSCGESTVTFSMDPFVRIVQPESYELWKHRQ
IMPase Li cell – cell-permeable IMPase inhibitors with lithium potentiation | AID 1457 | 210,000 compounds, 0.35% hits | CHO-M1 cells, IP1 TR-FRET (IP-One), carbachol + lithium | Potency, µM (top dose mostly 59.4 µM), for inactives: at the top dose activity, negative = IMPase inhibition, most hits filed as inhibitors;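 note: IP1 builds up when IMPase is blocked and the TR-FRET signal falls; plate controls were basal vehicle for no effect and high inhibitor control for full effect; nearly all actives have a fitted effect of over 50% in size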
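CHO-M1, 2000 cells/well, 16–30 h culture; cpd + low Li+, 30 min 37C; lysis with d2-IP1/Eu-anti-IP1 Ab, 10 min RT; TR-FRET 665/620 ratio and 620 channel; AC50 via Hill.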
* hit, by the source's call; ? = inconclusive; nt = no result shown; [ ] = dose if it differs, or a comment. Unless noted, calls come from the whole dose curve; as a rule, active = well fitted curve in the direction sought with a large enough effect; inconclusive = small, poorly fitted or top-dose-only effect, or another doubt; inactive = no such curve, though single readings can be large; an effect the other way counts as inactive or inconclusive. Potency is the fitted concentration of half-maximal effect.

SMILES | Epigenetic derep | Sfp PPTase inh | NPSR antagonist | KAT2A inh | JMJD2E inh | IMPase Li cell
N#Cc1ccccc1-c1cncnc1NCc1cccnc1 | -1% | ? | nt | -22% | -3% | 12%
O=C1c2ccccc2C(=O)c2c(Nc3cc4c5c(ccc6c7ccc8c9c(cc(Nc%10cccc%11c%10C(=O)c%10ccccc%10C%11=O)c(c3c56)c97)-c3ccccc3C8=O)C(=O)c3ccccc3-4)cccc21 | nt | nt | nt | nt | nt | 2%
S=C(S)NCCN1CCNCC1 | nt | nt | nt | nt | nt | 2%
CC(C)Cn1c(/C=C/c2ccco2)nc2ccccc21 | -2% | 35µM* | -12% | -17% | ? | 8%
CO/N=C(/C(=O)N[C@@H]1C(=O)N2C(C(=O)O)=CCS[C@H]12)c1cnc(N)s1 | nt | 79µM* | nt | -3% | nt | nt
Clc1ccccc1CN1CCN(/N=C/C=C/c2ccco2)CC1 | -1% | 56µM* | 22% | 2% | ? | nt
CCCCC(=O)Nc1nnc(SCc2cc(=O)n3cc(C)ccc3n2)s1 | 0% | nt | nt | -5% | nt | nt
COc1ccc(C(=O)/C=C/c2ccccc2)c(O)c1 | 6% | 20µM* | -34% | 0% | 4% | -2%
CCNC(=S)N(Cc1cccs1)Cc1cc2cc(OCC)ccc2[nH]c1=O | 0% | -12% | -23% | -2% | ? | 9%
O=C(O)c1ccc(N=Nc2c(O)[nH]c3ccc(Br)cc23)cc1 | nt | 10µM* | nt | 2% | nt | nt
CCOc1ccc2nc(-c3cc(NC(C)=O)ccc3O)sc2c1 | -3% | 8% | -11% | -1% | 5% | 10µM*
Cc1cccc2c1N(Cc1ccccc1OCCC(C)C)C(=O)C2=O | -3% | nt | nt | -10% | nt | nt
CCCCC(CC)CCC(CC(C)C)OS(=O)(=O)O (stereo unspecified) | nt | 13% | nt | -4% | nt | nt
CC[C@H](C)[C@H](NC(=O)[C@@H](NC(=O)[C@@H](NC(=O)[C@H](CCC(=O)O)NC(=O)[C@H](CCC(=O)O)NC(=O)[C@H](CCC(=O)O)NC(=O)[C@H](C)NC(=O)[C@@H](N)CC(C)C)C(C)C)C(C)C)C(=O)N[C@@H](CCCNC(=N)N)C(=O)N[C@@H](CO)C(=O)N[C@@H](C)C(=O)N[C@@H](CC(N)=O)C(=O)N[C@@H](Cc1ccccc1)C(=O)N[C@H](C(=O)N[C@@H](CC(=O)O)C(=O)N[C@@H](CC(N)=O)C(=O)O)[C@@H](C)O | nt | 5% | nt | 48% | nt | nt
CC(C)NC(=O)CN1CCN(c2ncccn2)CC1 | 3% | 79µM* | -16%[7.67 µM] | -6% | ? | -15%[38.3 µM]
Cc1cc(C)cc(NC(=O)CSc2nc3ccccc3nc2N2CCCCC2)c1 | nt | 7% | nt | 35µM* | nt | nt
Oc1cccc(C(=S)N2CCN(Cc3ccccc3)CC2)c1 | -1% | ? | 9%[46.1 µM] | -3% | 2% | 0%
C=CCSC1=C(C#N)C(c2ccc(C(C)C)cc2)CC(=O)N1 (stereo unspecified) | -4% | 45µM* | -7%[46.1 µM] | -18% | 1% | 21%[38.3 µM]
COc1ccc(Cc2nnc(N)s2)cc1OC | 1% | 22µM* | -11%[46.1 µM] | -7% | -6% | 4%
CC1(C)C[C@](C)(C(=O)c2ccccc2)C=C1c1ccccc1 | 0% | -17% | nt | nt | -3% | 18%
Cc1cc(=O)oc2cc(OCC(=O)N3CCCC3)ccc12 | nt | nt | nt | 0% | nt | nt
O=C(O)CN(CCN(CC(=O)O)CC(=O)O)CC(=O)O.[Cu] | nt | nt | nt | nt | nt | -3%
O=C1c2cccc3c([N+](=O)[O-])ccc(c23)C(=O)N1c1ccc(Cl)cn1 | 14µM* | -13% | 5µM* | -9% | -11% | 31%[38.3 µM]
Cc1ccc(S(=O)(=O)Nc2ccccc2-c2ccccc2NS(=O)(=O)c2ccc(C)cc2)cc1 | 3% | 5% | -10%[46.1 µM] | -17% | -5% | 2%[38.3 µM]
O=c1[nH]c(SCc2nc3ccccc3n2Cc2ccccc2)nc2ccccc12 | -2% | -5% | -3%[46.1 µM] | -4% | 2% | 7.9µM*
SMILES | Epigenetic derep | Sfp PPTase inh | NPSR antagonist | KAT2A inh | JMJD2E inh | IMPase Li cell
O=C(CN(Cc1ccc2c(c1)OCO2)C(=O)CSc1nc2ccccc2o1)NC1CCCCC1 | -3% | 79µM* | ? | 0% | 6% | 5%[38.3 µM]
O=C1Nc2cc(C(=O)NCCN3CCCCCC3)ccc2S/C1=C\c1ccccc1 | nt | 40µM* | nt | 1% | nt | nt
C[C@H]1OC(=O)CC[C@@H]2[C@]1(C)CCC1[C@@]2(C)CC[C@@]2(C)C3CC(C)(C)CC[C@]3(CO)CC[C@]12C (stereo partly specified) | 1% | 22% | nt | nt | 10% | -4%
COCOc1c2c(c(OCOC)c3c(OCOC)cccc13)/C(=N/NS(C)(=O)=O)C1=C2CCCC1 | -1% | -1% | nt | nt | ? | 4%
Cc1ccc(Cl)cc1NC(=O)CCc1c(C)nc2c3cccnc3nn2c1C | -7% | nt | nt | -2% | nt | nt
COc1ccc(-c2cc3ccc(O)c(CN4CCN(CCO)CC4)c3oc2=O)cc1OC | -3% | nt | nt | 18µM* | nt | nt
N#C/C(=C/c1ccc(N2CCOCC2)o1)C(=O)Nc1ccccc1 | ? | ? | -33% | 0% | -11% | 28%
CCOc1ccc(NC(=O)c2sc3nc4c(c(-c5ccc(OC)cc5)c3c2N)C(=O)CC(C)(C)C4)cc1 | 11µM* | nt | nt | -11% | nt | nt
COC(=O)C1=C(C)NC(C)=C(C(=O)OCCNCc2ccccc2)C1c1cccc([N+](=O)[O-])c1 (stereo unspecified) | 2% | -15% | nt | -14% | nt | 16%
CCn1c(N)c(C(=O)N2CCOCC2)sc1=S | 0% | 45µM* | -3%[46.1 µM] | -8% | -4% | nt
CC(=O)OCC(NC(=O)C(COCc1ccccc1)NC(=O)OC(C)(C)C)C1OC(n2cc(C)c(=O)[nH]c2=O)C(OC(C)=O)C1OC(C)=O (stereo unspecified) | nt | 21% | nt | nt | nt | nt
COCCSc1ccccc1C(=O)N1CCCC1 | 0% | -10% | -3%[46.1 µM] | -1% | 3% | -7%[38.3 µM]
C=CCSc1nc2c(c(=O)[nH]c(=O)n2C)n1C/C=C(/C)Cl | 4% | -5% | -5%[46.1 µM] | 0% | 0% | -4%[38.3 µM]
COc1cc2nc(Nc3ccc(C)c(Cl)c3)nc(N)c2cc1OC | nt | 45µM* | nt | -5% | nt | nt
CCCCCn1c(=O)c2ccccc2n2c(=S)[nH]nc12 | nt | 56µM* | nt | 2% | nt | nt
Cc1ccc(-n2c(SCC(=O)Nc3cc(C)on3)nc3ccccc3c2=O)cc1 | 3% | 16% | 2%[46.1 µM] | 1% | 9% | 14%[38.3 µM]
Oc1ccc(/C=N/Nc2cc(N3CCCC3)nc(N3CCCC3)n2)cc1O | 0% | -16% | -17% | -4% | 14µM* | 14%
N#CC(c1nc2ccccc2nc1N1CCOCC1)S(=O)(=O)c1ccccc1 (stereo unspecified) | -1% | 16% | 55% | 0% | -3% | nt
Oc1ccc(Nc2nc3ccccc3nc2Nc2ccc(O)cc2)cc1 | 2% | -29% | 10µM* | 1% | -18% | 32%[38.3 µM]
Oc1ccc(Nc2nc(-c3ccccc3)nc3ccccc23)cc1 | nt | -1% | nt | -24% | nt | nt
COc1ccccc1NC1=C(NC(C)=O)C(=O)c2ccccc2C1=O | -7% | -97% | -37% | -25% | 25µM* | 57%

Screens deposited in PubChem by National Center for Advancing Translational Sciences (NCATS).
